Records with an inconclusive call do not appear. Unmarked numbers belong to inactive results. Calls come from the whole dose curve; as a rule, active = well fitted cell-killing curve with a large enough effect in the repeat runs; inconclusive = weak or mixed curves, or effect the other way; inactive = flat fitted curve, though single readings scatter.
Experiment: qHTS RealTime-Glo MT Cell Viability Assay in HEK293 cells - 16 hour (AID 1224872); note: top concentration of the series differs between compounds; nearly all actives have a fitted effect of over 50% in size
Conditions: RealTime-Glo luminescence; series mostly up to 76.8 µM; activity change, negative = cytotoxicity: at the top concentration
Description: National Center for Advancing Translational Sciences [NCATS]
NIH Chemical Genomics Center [NCGC]
U.S. Environmental Protection Agency [EPA]
National Institutes of Environmental Health Sciences [NIEHS]
National Toxicology Program [NTP]
U.S. Food and Drug Administration [FDA]
Measure of cell viability is critical in the cell-base assay. Analysis of cell viability is necessary for the characterization of cell responses to cytotoxic drugs and environmental stress. A RealTime-Glo MT Cell Viability Assay to monitor cell viability in real time of continues cell culture during 40 hours of compound treatment was used to screen Tox21 10K library compounds in Hek293 cells. The RealTime-Glo MT Cell Viability Assay is a nonlytic, homogeneous, bioluminescent method to measure cell viability in real time using a simple, plate-based method. The assay involves adding NanoLuc luciferase and a cell-permeant prosubstrate to cells in culture. Viable cells reduce the proprietary prosubstrate to generate a substrate for NanoLuc luciferase. This substrate diffuses from cells into the surrounding culture medium, where it is rapidly used by the NanoLuc Enzyme to produce a luminescent signal. The signal correlates with the number of viable cells, making the assay well suited for cytotoxicity studies.
Tox21 Assay Protocol Summary:
The mixture of Hek293 cell suspension and reagents were dispensed at 600cells/6 ul/well in 1536-well tissue culture treated black solid bottom plates using a Multidrop dispenser. After the assay plates were incubated at a 37 C/5% CO2 incubator for 5 hours, 23 nL of compounds dissolved in DMSO, positive and negative controls was transferred to the assay plate by a pintool work station. The plates were incubated at 37 C for 40 hours. The luminescence intensity were measured at 0h, 8h, 16h, 24h, 32h and 40h time points using ViewLux plate reader during compound treatment.
% is set by controls: 0 for no effect and ±100 for the full control effect.

First: CC1=NN(c2cc(S(=O)(=O)O)ccc2Cl)C(=O)C1N=Nc1ccccc1 (stereo not given)
Second: CC(=O)c1ccc2ccccc2c1
The “activity change, negative = cytotoxicity” value of the first is lower: 4.48% for the first, 18.1% for the second.

Going from `CCCOC(=O)CC` to `CCCCCCC#CC(=O)OC`, the “activity change, negative = cytotoxicity” value falls from 8.81% to 0.728%.

Compared with `NC(=O)Cc1cccc2ccccc12`, `c1ccc(Cc2ccccc2)cc1` is lower in “activity change, negative = cytotoxicity” value: 0.807% for the first, -7.88% for the second.

Compared with `CC(=O)c1cnccn1`, `CC(C)c1ccc2ncccc2c1` is lower in “activity change, negative = cytotoxicity” value: 15.8% for the first, 0.0699% for the second.

First: O=C(O)c1cc(C(=O)O)cc(C(=O)O)c1
Second: CCOC(=O)COc1cc(-n2ncc(C(F)(F)F)c(C)c2=O)c(F)cc1Cl
The “activity change, negative = cytotoxicity” value of the first is higher: 2.76% for the first, -12.6% for the second.

Compared with `CC[C@H]1OC(=O)[C@H](C)[C@@H](O[C@H]2C[C@@](C)(OC)[C@@H](O)[C@H](C)O2)[C@H](C)[C@@H](O[C@@H]2O[C@H](C)C[C@H](N(C)C)[C@H]2O)[C@](C)(OC)C[C@@H](C)C(=O)[C@H](C)[C@@H](O)[C@]1(C)O`, `CC1OC1C1CCC2(C)OC2C1` (stereo not given) is higher in “activity change, negative = cytotoxicity” value: -17.7% for the first, -0.718% for the second.

Going from `CC1=CCC(O)(C(C)C)CC1` (stereo not given) to `CC1=CC(=O)[C@H]2C[C@@H]1C2(C)C`, the “activity change, negative = cytotoxicity” value falls from 2.99% to 0.002%.

Going from `CCCCCCCC1CCCC1=O` (stereo not given) to `C=CCCCCCCCCC(=O)OCC`, the “activity change, negative = cytotoxicity” value falls from 19% to 13.9%.

First: COc1ccnc(CS(=O)c2nc3cc(OC(F)F)ccc3[nH]2)c1OC (stereo not given)
Second: CCCCOCCOC(=O)COc1cc(Cl)c(Cl)cc1Cl
The “activity change, negative = cytotoxicity” value of the first is lower: -19.5% for the first, 17.1% for the second.

Compared with `CCCC[N+](C)(CCCC)CCCC`, `CNCCO` is higher in “activity change, negative = cytotoxicity” value: -0.952% for the first, 23.7% for the second.

With `C=CCCC(=O)O` the “activity change, negative = cytotoxicity” value was 7.25%.

Going from `C[C@H]1[C@H](NC(=O)/C(=N/OC(C)(C)C(=O)O)c2csc(N)n2)C(=O)N1S(=O)(=O)O` (stereo in doubt) to `Cc1nc2ccc(CN(C)c3ccc(C(=O)N[C@@H](CCC(=O)O)C(=O)O)s3)cc2c(=O)[nH]1`, the “activity change, negative = cytotoxicity” value rises from 1.96% [at 35.3 µM] to 7.3% [at 35.3 µM].

Compared with `C[N+](C)(C)CCCCCCCCCC[N+](C)(C)C`, `CC[N+](CC)(CC)CCOc1cccc(OCC[N+](CC)(CC)CC)c1OCC[N+](CC)(CC)CC` is lower in “activity change, negative = cytotoxicity” value: 12.8% [at 35.3 µM] for the first, 0.939% [at 35.3 µM] for the second.

Going from `C[C@@H]1CCC[C@H](C)N1` to `CC(N)C12CC3CC(CC(C3)C1)C2` (stereo not given), the “activity change, negative = cytotoxicity” value falls from -0.154% [at 35.3 µM] to -6.4% [at 35.3 µM].

Going from `CN(C)C(=O)Oc1cccc([N+](C)(C)C)c1` to `CC(=O)Oc1cccc(C)c1`, the “activity change, negative = cytotoxicity” value falls from 4.78% [at 35.3 µM] to 1.44% [at 35.3 µM].

Going from `O=C(O)Cc1csc(-c2ccc(Cl)cc2)n1` to `CC[N+](CC)(CC(=O)Nc1c(C)cccc1C)Cc1ccccc1` (tested in a mixture with another compound), the “activity change, negative = cytotoxicity” value falls from 6.05% [at 35.3 µM] to 3.63% [at 35.3 µM].

First: CCCC(=O)O[C@]1(C(=O)CC)CC[C@H]2[C@@H]3CCC4=CC(=O)CC[C@]4(C)[C@H]3[C@@H](O)C[C@@]21C
Second: CCC1C(=O)OCC1Cc1cncn1C (stereo not given)
The “activity change, negative = cytotoxicity” value of the first is lower: -19.7% [at 35.3 µM] for the first, 2.1% [at 35.3 µM] for the second.

Compared with `CN1CCC(=C2c3ccccc3CCc3cccnc32)CC1`, `c1ccc2sc(SN3CCOCC3)nc2c1` is higher in “activity change, negative = cytotoxicity” value: -6.15% [at 35.3 µM] for the first, 3.26% [at 35.3 µM] for the second.

Going from `CC[N+](C)(CC)CCOC(=O)C1c2ccccc2Oc2ccccc21` to `COc1ccccc1OCC1CNC(=O)O1` (stereo not given), the “activity change, negative = cytotoxicity” value rises from 1.26% [at 35.3 µM] to 10.3% [at 35.3 µM].

With `NCCCC(N)(C(=O)O)C(F)F` (stereo not given) the “activity change, negative = cytotoxicity” value was 2.34% [at 35.3 µM].

`CCN[C@@H]1C[C@H](N)[C@@H](OC2OC(CN)=CCC2N)[C@H](O)[C@H]1O[C@H]1OC[C@](C)(O)[C@H](NC)[C@H]1O` (stereo not given in full) showed an activity change, negative = cytotoxicity of 1.34% [at 0.29 µM].

`CN1CCN(c2cc3c(nn2)Oc2ccccc2N3C)CC1` showed an activity change, negative = cytotoxicity of 0.378% [at 15.8 µM].

Reference: PubChem BioAssay (Tox21)
